A short description of test [1]: Nuclear factor erythroid 2-related factor 2/antioxidant responsive element (Nrf2/ARE) small molecule agonists: luciferase reporter gene qHTS assay in human keratinocytes (AID 1919969). Also: nearly all actives have a fitted effect of over 35% in size. Also: potency is read from the fitted curve at half-maximal effect. On the technique in general: Reporter assays use an easily measured gene product as a stand-in for the process of interest.
The target of test [2] is Gonadotropin-releasing hormone receptor (Homo sapiens) (UniProt P30968). Nature of the test: Human gonadotropin-releasing hormone receptor (GnRHR) small molecule agonists, calcium flux assay in GnRHR-HEK293 cells (AID 1920063). Also: nearly all actives have a fitted effect of over 35% in size. Also: potency is read from the fitted curve at half-maximal effect. In outline: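 Intracellular calcium rise is the read-out: engineered human GnRHR HEK293 cells, dye-loaded, are exposed to DMSO-dissolved compounds and fluorescence at Ex/Em 480/540 is tracked for 3 min.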
Gonadotropin-releasing hormone receptor (Homo sapiens), sequence (P30968 whole entry, looked up): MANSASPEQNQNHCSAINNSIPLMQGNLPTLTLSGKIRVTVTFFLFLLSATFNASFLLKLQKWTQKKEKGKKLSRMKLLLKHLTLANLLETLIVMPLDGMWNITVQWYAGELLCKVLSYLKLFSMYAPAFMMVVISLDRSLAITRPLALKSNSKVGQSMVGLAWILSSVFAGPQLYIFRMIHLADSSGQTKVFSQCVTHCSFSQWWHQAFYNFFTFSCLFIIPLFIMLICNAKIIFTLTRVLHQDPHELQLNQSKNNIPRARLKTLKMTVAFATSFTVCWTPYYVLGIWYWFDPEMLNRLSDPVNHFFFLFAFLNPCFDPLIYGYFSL
For orientation: A change in cytosolic calcium serves as a functional read-out for many receptors and channels.

Test [3] concerns the target KiSS-1 receptor (Homo sapiens) (UniProt Q969F8). Nature of the test: Human kisspeptin (KISS1R) small molecule agonists, calcium flux assay in KISS1R-HEK293 cells (AID 1920064; active = well fitted activation curve with a large enough effect in the repeat runs). In outline: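 Concentration-response testing used 15 concentrations in triplicate on human KISS1R-expressing HEK293 cells. Calcium-dependent fluorescence (Ex/Em 480/540) was followed kinetically for 3 min after compound transfer.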

A short description of test [4]: G protein-coupled receptor (GPCR) small molecule agonists, calcium flux assay: HEK293 wild type cell line counter screen (AID 1920065). In outline: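 Fluorescence intensity signals activation. After overnight (18 h) culture and a 1 h calcium dye load at 37 C, compounds are added by pin tool and the plate read at 480/540 nm for 3 min in 1 s steps.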
Test [5] in a line: p53 small molecule agonists, cell-based qHTS assay with human liver microsomes (AID 1963577). In outline: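 Compounds act here after metabolic activation: human liver microsomes and NADPH, both at 0.5 mg/mL final, were co-added to p53RE-bla cells. Incubation ran 16 h at 37 C, followed by LiveBLAzer detection.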
Background: Quantitative high-throughput screening tests each substance at several concentrations.

A short description of test [6]: p53 small molecule agonists, cell-based qHTS assay with rat liver microsomes (AID 1963578). The essentials:
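Read-out is beta-lactamase reporter fluorescence (LiveBLAzer, 2 h, room temperature, dark) in p53RE-bla cells treated 16 h at 37 C with compound, rat liver microsomes and NADPH, both 0.5 mg/mL final.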

Test [7] in a line: p53 small molecule agonists, cell-based qHTS assay with human liver microsomes: qHTS cell viability counter screen (AID 1963579). Also: nearly all actives have a fitted effect of over 45% in size. In outline: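 Cells carrying the p53 response-element beta-lactamase reporter are treated for 16 h at 37 C with test compounds in the presence of human liver microsomes and NADPH (both 0.5 mg/mL final); ATP-based CellTiter-Glo luminescence then reports viability.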

The nature of test [8]: p53 small molecule agonists, cell-based qHTS assay with rat liver microsomes: qHTS cell viability counter screen (AID 1963580). Also: nearly all actives have a fitted effect of over 45% in size. The essentials: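 Rat liver microsome (0.5 mg/mL final) and NADPH (0.5 mg/mL final) co-incubation with compounds for 16 h at 37 C on HCT-116 p53RE-bla cells; cytotoxicity taken from intracellular ATP luminescence.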
The nature of test [9]: p53 small molecule agonists, cell-based qHTS assay: qHTS cell viability counter screen (AID 1963581). Also: nearly all actives have a fitted effect of over 45% in size. In outline:
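Luminescence from CellTiter-Glo, reflecting ATP content, serves as the cytotoxicity measure; it is taken after the 2 h reporter substrate step in HCT-116 p53RE-bla cells dosed for 16 h at 37 C.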

Test [10] can be described thus: p53 small molecule agonists, cell-based qHTS assay (AID 1963582; active = well fitted activation curve with a large enough effect in the signal ratio in the repeat runs, not every such curve was filed as active; the % refers to the signal ratio). The essentials: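 After plating, p53RE-bla cells sat 5 h in the incubator; compounds or DMSO vehicle were pinned in; a 16 h incubation at 37 C followed; FRET substrate was added and, 2 h later at RT, fluorescence was measured.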
Test [11] in a line: cAMP Responsive Elements (CRE) small molecule agonists, cell-based qHTS assay (AID 1963590). In outline:
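Compound exposure lasted 3 h at 37 C/5% CO2 in CRE-bla HEK 293T cells grown in assay medium with 10% dialyzed FBS and 25 mM HEPES. Reporter signal came from LiveBLAzer B/G FRET substrate, 2 h, room temperature.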

Test [12] in a line: cAMP Responsive Elements (CRE) small molecule antagonists, cell-based qHTS assay (AID 1963591; active = well fitted inhibition curve with a large enough effect in the signal ratio in the repeat runs, not every such curve was filed as active; the % refers to the signal ratio). The essentials:
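Stimulation used NKH477 at a final 0.25 uM for 3 h in compound-treated CRE-bla HEK293T cells, seeded 18 h beforehand. Reporter activity was measured with LiveBLAzer B/G FRET substrate after 2 h at room temperature.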

Test [13] has as its target Beta-2 adrenergic receptor (Homo sapiens) (UniProt P07550). Nature of the test: Adrenergic beta2 receptor (ADRB2) small molecule antagonists, cell-based qHTS assay (AID 1963592). Also: series mostly up to about 92 µM; nearly all actives have a fitted effect of over 50% in size. The essentials:
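Assay format: CHO-ADRB2 cells, 18-20hr seeding at 37C/5% CO2, then compound plus 1nM isoproterenol agonist mix for 0.5hr RT. Homogeneous time-resolved fluorescence cAMP detection after 1hr, expressed as 665/615 nm ratio.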

Test [14] deals with D(2) dopamine receptor (Homo sapiens) (UniProt P14416). Nature of the test: Dopamine D2 receptor (DRD2) small molecule agonists, cell-based qHTS assay (AID 1963594). Also: nearly all actives have a fitted effect of over 35% in size. In outline: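 cAMP accumulation in DRD2-HEK293 cells measured by HTRF after 1 h detection; compounds added 10 min before NKH477 (200nM […]) forskolin-analogue stimulation, 30 min at room temperature, with Ro20-1724 present at 0.1 mM final.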
D(2) dopamine receptor (Homo sapiens), sequence (P14416 whole entry, looked up): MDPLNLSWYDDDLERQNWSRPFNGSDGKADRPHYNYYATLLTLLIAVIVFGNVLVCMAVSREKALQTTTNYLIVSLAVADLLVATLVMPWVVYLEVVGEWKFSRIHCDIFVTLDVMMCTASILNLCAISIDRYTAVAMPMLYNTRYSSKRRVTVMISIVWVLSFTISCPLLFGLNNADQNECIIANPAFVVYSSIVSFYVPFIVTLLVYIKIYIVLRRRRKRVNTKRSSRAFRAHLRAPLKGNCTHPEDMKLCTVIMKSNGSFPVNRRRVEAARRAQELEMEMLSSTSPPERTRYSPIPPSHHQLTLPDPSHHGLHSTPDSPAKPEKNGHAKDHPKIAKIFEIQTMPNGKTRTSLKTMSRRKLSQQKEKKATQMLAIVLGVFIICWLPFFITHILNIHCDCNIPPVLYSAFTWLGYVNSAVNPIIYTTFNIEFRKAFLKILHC

The target is the same in test [15]. Nature of the test: Dopamine D2 receptor (DRD2) small molecule antagonists, cell-based qHTS assay (AID 1963595; active = well fitted inhibition curve with a large enough effect in the signal ratio in the repeat runs, with a control signal flat; the % refers to the signal ratio; also: potency is read from the fitted curve at half-maximal effect). In outline:
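Antagonism was scored as restored cAMP in HEK293-DRD2 cells. These cells were stimulated with 200 nM NKH477 and 12 nM quinpirole for 30 min at room temperature, in the presence of 0.1 mM Ro20-1724.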

For test [16], the target named is 5-hydroxytryptamine receptor 2A (Homo sapiens) (UniProt P28223). Nature of the test: 5-hydroxytryptamine receptor 2A (HTR2A) small molecule antagonists, cell-based qHTS assay (AID 1963586). Also: nearly all actives have a fitted effect of over 45% in size. In outline:
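CHO cells stably expressing human HTR2A were plated for 18 h at 37 C, then loaded with calcium dye for 1 h. Compounds were preincubated 5 min at room temperature before DOI (4 nM solution) was added. Kinetic fluorescence was read for 3 min.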

Test [17] has the same target. Nature of the test: 5-hydroxytryptamine receptor 2A (HTR2A) small molecule agonists, cell-based qHTS assay (AID 1963587). Also: nearly all actives have a fitted effect of over 30% in size. In outline: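 Kinetic calcium-flux fluorescence (2 min, 1 sec intervals) after compound addition in agonist mode. HTR2A-CHO cells were cultured 18 h, then dye-loaded 1 h at 37 C.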
The target of test [18] is Muscarinic acetylcholine receptor M1 (Homo sapiens) (UniProt P11229). Nature of the test: Cholinergic receptor muscarinic 1 (CHRM1) small molecule antagonists, cell-based qHTS assay (AID 1963588). Also: nearly all actives have a fitted effect of over 40% in size. The essentials:
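Compounds were tested at 15 concentrations in three independent runs. Dye-loaded CHRM1-CHO cells were exposed 5 min at room temperature before stimulation by acetylcholine added at 50nM. Intracellular calcium was read kinetically on FDSS for 3 min.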

For test [19] the target is unchanged. Nature of the test: Cholinergic receptor muscarinic 1 (CHRM1) small molecule agonists, cell-based qHTS assay (AID 1963589). Also: nearly all actives have a fitted effect of over 35% in size. In outline: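 Fluorescent calcium dye reports M1 activation in stably transfected CHO cells. Compounds, 15 concentrations, added after 1 h dye loading at 37 C; kinetic reading at 1 sec intervals.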

SMILES strings stand for the structures. Results filed as inconclusive are left out. Active and inactive are the calls of the source. Unless noted, calls follow the shape of the full dose curve.

Muscarinic acetylcholine receptor M1 (Homo sapiens), sequence (P11229 whole entry, looked up): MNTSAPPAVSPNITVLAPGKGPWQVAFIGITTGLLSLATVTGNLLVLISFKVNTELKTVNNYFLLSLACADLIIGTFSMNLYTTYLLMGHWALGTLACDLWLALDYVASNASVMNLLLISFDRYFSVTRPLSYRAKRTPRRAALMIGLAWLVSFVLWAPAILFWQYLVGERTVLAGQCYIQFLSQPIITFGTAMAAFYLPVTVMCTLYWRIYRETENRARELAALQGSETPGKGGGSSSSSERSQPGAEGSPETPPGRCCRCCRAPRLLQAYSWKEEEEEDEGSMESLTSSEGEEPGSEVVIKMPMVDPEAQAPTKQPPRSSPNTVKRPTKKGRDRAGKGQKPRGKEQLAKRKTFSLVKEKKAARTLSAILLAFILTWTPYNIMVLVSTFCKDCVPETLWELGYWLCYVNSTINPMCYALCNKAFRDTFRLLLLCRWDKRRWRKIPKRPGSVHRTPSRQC
5-hydroxytryptamine receptor 2A (Homo sapiens), sequence (P28223 whole entry, looked up): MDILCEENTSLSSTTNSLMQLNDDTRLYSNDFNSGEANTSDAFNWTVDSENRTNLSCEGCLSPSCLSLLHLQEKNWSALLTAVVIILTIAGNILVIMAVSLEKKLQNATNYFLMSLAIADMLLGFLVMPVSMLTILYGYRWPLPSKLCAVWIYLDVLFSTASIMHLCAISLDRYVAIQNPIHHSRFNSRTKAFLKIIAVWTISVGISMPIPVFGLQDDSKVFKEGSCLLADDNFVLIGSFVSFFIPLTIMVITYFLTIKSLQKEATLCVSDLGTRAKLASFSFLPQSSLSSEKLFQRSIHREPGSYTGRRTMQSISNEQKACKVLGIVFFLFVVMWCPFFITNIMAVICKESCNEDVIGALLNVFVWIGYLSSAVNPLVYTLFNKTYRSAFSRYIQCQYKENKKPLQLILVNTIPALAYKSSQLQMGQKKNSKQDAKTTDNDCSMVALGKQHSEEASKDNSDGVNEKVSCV
KiSS-1 receptor (Homo sapiens), sequence (Q969F8 whole entry, looked up): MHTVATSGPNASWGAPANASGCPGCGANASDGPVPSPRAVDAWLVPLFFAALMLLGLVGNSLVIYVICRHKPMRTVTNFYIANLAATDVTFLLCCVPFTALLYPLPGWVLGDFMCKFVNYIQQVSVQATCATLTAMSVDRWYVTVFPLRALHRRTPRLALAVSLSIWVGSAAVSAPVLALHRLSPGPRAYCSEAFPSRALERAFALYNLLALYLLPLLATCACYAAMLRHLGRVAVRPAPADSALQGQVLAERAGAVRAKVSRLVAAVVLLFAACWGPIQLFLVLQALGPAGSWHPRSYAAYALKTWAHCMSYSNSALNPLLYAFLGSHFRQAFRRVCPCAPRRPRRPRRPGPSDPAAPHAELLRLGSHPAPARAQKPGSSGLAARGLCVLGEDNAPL
Beta-2 adrenergic receptor (Homo sapiens), sequence (P07550 whole entry, looked up): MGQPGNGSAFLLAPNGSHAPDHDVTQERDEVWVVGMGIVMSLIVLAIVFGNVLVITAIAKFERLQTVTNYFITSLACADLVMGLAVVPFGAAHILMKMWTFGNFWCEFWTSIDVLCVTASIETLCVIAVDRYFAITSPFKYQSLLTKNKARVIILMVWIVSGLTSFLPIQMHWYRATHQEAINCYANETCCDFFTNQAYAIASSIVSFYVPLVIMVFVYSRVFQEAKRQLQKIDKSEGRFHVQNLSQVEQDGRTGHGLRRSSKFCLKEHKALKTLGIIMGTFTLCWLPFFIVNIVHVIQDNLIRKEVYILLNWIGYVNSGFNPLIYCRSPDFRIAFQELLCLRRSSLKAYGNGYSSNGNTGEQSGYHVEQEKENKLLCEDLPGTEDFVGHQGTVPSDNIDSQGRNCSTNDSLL

For the molecule `Cc1cccc(Nc2ccncc2S(=O)(=O)NC(=O)NC(C)C)c1`, the Potency entry in test [1], in test [2], in test [5], in test [6], in test [7] and in test [8] was “inactive” throughout. Moreover, the Potency entry in [9], in [10], in [11], in test [12], in [13] and in [14] was “inactive” each time. Besides, the Potency entry in test [15] is “inactive”. Also, the outcome in test [3] and in test [4] was inactive.

`CC12CCC(CC1=O)C2(C)C` (stereo not drawn): the Potency entry in test [1], in [2], in test [5], in test [6], in test [7] and in [8] was “inactive” each time. In addition, the Potency result in test [9], in [10], in [11], in test [12], in test [13] and in test [14] was “inactive” throughout. The Potency result in test [15] was “inactive”. The result in [3] and in [4] was inactive.

Consider `Oc1c(I)cc(I)c2cccnc12`, for which the Potency result in test [1], in test [2], in [5], in test [7], in [8] and in [10] was “inactive” each time. The Potency entry in test [11], in test [12], in [13], in [14] and in [15] was “inactive” each time. Further, the outcome in test [3] and in test [4] was inactive.

For `Nc1ccc(Cl)cc1[N+](=O)[O-]`, the Potency entry in [1], in test [2], in test [6], in [7], in [8] and in [9] was “inactive” in each case. Moreover, the Potency entry in test [10], in test [16], in [17], in test [18], in [19] and in test [11] was “inactive” each time. Also, the Potency entry in test [13], in test [14] and in test [15] was “inactive” in each case. Moreover, the outcome in test [3] and in [4] was inactive.

Consider `C=C/C(C)=C/C/C=C(\C)CCC=C(C)C`, for which the Potency in test [1] is 68600 nM (active). Besides, the Potency entry in test [2], in test [5], in test [6], in test [7], in test [8] and in test [9] was “inactive” in each case. Also, the Potency result in [17], in [18], in [19], in [13], in [14] and in test [15] was “inactive” each time. Moreover, the outcome in test [3] and in test [4] was inactive.

For `COC(=O)C(C)(C)C`, the Potency entry in [1], in test [2], in test [5], in test [6], in test [7] and in test [8] was “inactive” each time. Also, the Potency entry in test [16], in test [17], in [18], in test [19], in [11] and in test [12] was “inactive” in each case. For the same molecule, the Potency result in test [13], in [14] and in test [15] was “inactive” throughout. For the same molecule, the result in test [3] and in [4] was inactive.

On to `Cc1ccc(C(=O)Oc2ccc(C(O)CNC(C)(C)C)cc2OC(=O)c2ccc(C)cc2)cc1` (stereo not drawn), for which the Potency result in [1], in test [6], in test [8], in [16], in test [18] and in test [19] was “inactive” each time. Besides, in test [14], the Potency entry was “inactive”. In addition, the Potency in test [2] was 53.5 nM (active); in [15], 841 nM (active). Further, the result in test [3] and in [4] was inactive.

The values are drawn from PubChem BioAssay (Tox21).
